Laboratory results published in the supplement of paper PMC10849652.
About 7,900 targets were measured; listed, in parts, are those with a hit and a random draw of the rest. About 0.6% of all pairs of compound and target were hits. Unmarked numbers belong to inactive results.

Tests used:
Experiment in all cases: log2 fold change, soluble protein after heating vs DMSO (PISA); higher = thermal stabilisation; K562 cells, 10 uM, 30 min; active = over 0.2 and 3.5 SD of the protein, either way, in both replicates (recomputed)
[1] = compound: CC1=C(C=C(C=C1)NC(=O)C2=CC(=CC=C2)C(C)(C)C#N)NC3=CC4=C(C=C3)N=CN(C4=O)C
Method in brief: (§1)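 K562 cells (2×10^6 cells/mL) were treated with 10 μM compound for 30 min, and aliquots were heated for 3 min over 48°C-58°C. Pooled aliquots were extracted in PBS with 0.5% NP-40 at 4°C, and the supernatant after 21,000xg for 90 min was measured by TMTpro 16plex LC-MS/MS with channel sums equalised. Reported thermal stability, relative to control samples and from duplicates, is a log2 fold change.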

[2] = compound: CC1=C(C=C(C=C1)NC(=O)C2=CC(=CC=C2)N(C)C)NC(=O)C3=CC=C(C=C3)O
Method in brief: as §1

[3] = compound: CC1=CC=C(C=C1)SC2=C3C=C(SC3=CN=C2)C(=O)N
Method in brief: as §1

[4] = compound: CC1=NC(=CC=C1)C2=C(N=C(N2)C(C)(C)C)C3=CC4=NC=CN=C4C=C3
Method in brief: as §1

Nexturastat A = compound: CCCCN(Cc1ccc(C(=O)NO)cc1)C(=O)Nc1ccccc1 [Nexturastat A]
Method in brief: as §1

vemurafenib = compound: CCCS(=O)(=O)Nc1ccc(F)c(C(=O)c2c[nH]c3ncc(-c4ccc(Cl)cc4)cc23)c1F [vemurafenib]
Method in brief: as §1

[5] = compound: CCCS(=O)(=O)Nc1ccc(F)c(C(=O)c2c[nH]c3ncc(Cl)cc23)c1F
Method in brief: as §1

[6] = compound: CCCc1cc(C)[nH]c(=O)c1CNC(=O)c1cc(-c2ccnc(N3CCN(C)CC3)c2)cc2c1cnn2C(C)C
Method in brief: as §1

givinostat = compound: CCN(CC)Cc1ccc2cc(COC(=O)Nc3ccc(C(=O)NO)cc3)ccc2c1 [givinostat]
Method in brief: as §1

barasertib = compound: CCN(CCCOc1ccc2c(Nc3cc(CC(=O)Nc4cccc(F)c4)[nH]n3)ncnc2c1)CCOP(=O)(O)O [barasertib]
Method in brief: as §1

[7] = compound: CC[C@@H]1C(=O)N(C)c2cnc(Nc3ccc(C(=O)NC4CCN(C)CC4)cc3OC)nc2N1C1CCCC1
Method in brief: as §1

volasertib = compound: CC[C@@H]1C(=O)N(C)c2cnc(Nc3ccc(C(=O)N[C@H]4CC[C@H](N5CCN(CC6CC6)CC5)CC4)cc3OC)nc2N1C(C)C [volasertib]
Method in brief: as §1

[8] = compound: CC[C@H](C)N1C=C(C2=C(C=C(C=C21)C3=CN=C(C=C3)N4CCNCC4)C(=O)NCC5=C(C=C(NC5=O)C)C)C
Method in brief: as §1

epoxomicin = compound: CC[C@H](C)[C@@H](C(=O)N[C@@H]([C@@H](C)O)C(=O)N[C@@H](CC(C)C)C(=O)[C@]1(CO1)C)NC(=O)[C@H]([C@@H](C)CC)N(C)C(=O)C [epoxomicin]
Method in brief: as §1

[9] = compound: CCn1c(C(=O)N(C2CC2)C2CC2)cc2c3c(ncn3C)c(Nc3cc(C)n(C)n3)nc21
Method in brief: as §1

[10] = compound: CCn1cc(-c2ccnc3[nH]c(-c4cccc(CN(C)C)c4)cc23)c(-c2ccc(NC(=O)N(C)C)cc2)n1
Method in brief: as §1

[11] = compound: CN(C)CC(=O)Nc1ccc2[nH]c(=O)c3ccccc3c2c1
Method in brief: as §1

rosiglitazone = compound: CN(CCOC1=CC=C(C=C1)C[C@H]2C(=O)NC(=O)S2)C3=CC=CC=N3 (racemic) [rosiglitazone]
Method in brief: as §1

[12] = compound: CN1C2=C(C3=C1C(=O)N(N=C3)CC4=CC(=CC=C4)N)SC(=C2)S(=O)C
Method in brief: as §1

[13] = compound: CN1CCC(CNc2ccc3ncc(-c4cccc(OC(F)(F)F)c4)n3n2)CC1
Method in brief: as §1

Sequence of UniProt P50416 (P50416 whole entry, looked up): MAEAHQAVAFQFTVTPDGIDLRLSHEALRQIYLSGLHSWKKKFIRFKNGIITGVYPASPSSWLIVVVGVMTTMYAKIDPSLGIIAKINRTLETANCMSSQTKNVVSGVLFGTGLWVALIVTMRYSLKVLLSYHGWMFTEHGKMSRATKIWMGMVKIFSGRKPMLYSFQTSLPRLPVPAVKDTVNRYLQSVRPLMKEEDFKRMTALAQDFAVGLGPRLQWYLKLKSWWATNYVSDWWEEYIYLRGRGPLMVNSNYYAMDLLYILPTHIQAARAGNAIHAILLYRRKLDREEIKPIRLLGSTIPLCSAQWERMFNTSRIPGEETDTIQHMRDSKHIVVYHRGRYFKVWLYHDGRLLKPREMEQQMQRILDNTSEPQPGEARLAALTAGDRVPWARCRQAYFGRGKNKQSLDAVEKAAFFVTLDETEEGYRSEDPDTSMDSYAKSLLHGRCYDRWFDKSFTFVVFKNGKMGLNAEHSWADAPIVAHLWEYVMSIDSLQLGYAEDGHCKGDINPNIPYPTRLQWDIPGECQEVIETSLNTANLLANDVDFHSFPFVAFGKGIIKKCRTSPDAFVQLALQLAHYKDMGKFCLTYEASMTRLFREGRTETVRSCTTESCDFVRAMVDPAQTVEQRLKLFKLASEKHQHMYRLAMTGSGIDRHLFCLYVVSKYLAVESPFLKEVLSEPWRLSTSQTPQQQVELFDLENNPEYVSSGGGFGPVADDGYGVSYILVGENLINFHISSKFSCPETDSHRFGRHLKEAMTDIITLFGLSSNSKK
Sequence of UniProt Q9ULV3 (Q9ULV3 whole entry, looked up): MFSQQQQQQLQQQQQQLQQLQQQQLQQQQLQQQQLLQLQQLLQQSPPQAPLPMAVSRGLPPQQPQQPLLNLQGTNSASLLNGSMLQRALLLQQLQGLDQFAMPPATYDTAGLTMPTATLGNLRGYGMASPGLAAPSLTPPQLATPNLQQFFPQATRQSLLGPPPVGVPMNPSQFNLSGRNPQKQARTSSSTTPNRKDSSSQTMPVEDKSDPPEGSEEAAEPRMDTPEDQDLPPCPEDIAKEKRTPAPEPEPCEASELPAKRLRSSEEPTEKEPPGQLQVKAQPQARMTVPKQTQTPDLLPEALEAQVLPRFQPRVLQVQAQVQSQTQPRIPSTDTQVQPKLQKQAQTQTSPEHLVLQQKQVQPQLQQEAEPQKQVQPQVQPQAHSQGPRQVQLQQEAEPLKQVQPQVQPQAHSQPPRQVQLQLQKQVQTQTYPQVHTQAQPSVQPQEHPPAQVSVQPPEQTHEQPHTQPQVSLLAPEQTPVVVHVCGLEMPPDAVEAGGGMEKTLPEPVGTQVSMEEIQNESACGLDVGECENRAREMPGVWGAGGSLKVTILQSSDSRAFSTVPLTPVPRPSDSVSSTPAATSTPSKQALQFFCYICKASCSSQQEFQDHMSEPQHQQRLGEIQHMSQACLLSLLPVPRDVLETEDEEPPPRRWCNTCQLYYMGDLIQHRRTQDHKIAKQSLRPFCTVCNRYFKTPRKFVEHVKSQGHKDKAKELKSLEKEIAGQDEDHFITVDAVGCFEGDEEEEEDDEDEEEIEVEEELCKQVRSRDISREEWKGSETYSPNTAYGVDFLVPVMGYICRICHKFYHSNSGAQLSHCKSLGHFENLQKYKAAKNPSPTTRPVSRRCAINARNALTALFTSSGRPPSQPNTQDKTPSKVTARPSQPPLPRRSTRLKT
Sequence of UniProt O75208 (O75208 whole entry, looked up): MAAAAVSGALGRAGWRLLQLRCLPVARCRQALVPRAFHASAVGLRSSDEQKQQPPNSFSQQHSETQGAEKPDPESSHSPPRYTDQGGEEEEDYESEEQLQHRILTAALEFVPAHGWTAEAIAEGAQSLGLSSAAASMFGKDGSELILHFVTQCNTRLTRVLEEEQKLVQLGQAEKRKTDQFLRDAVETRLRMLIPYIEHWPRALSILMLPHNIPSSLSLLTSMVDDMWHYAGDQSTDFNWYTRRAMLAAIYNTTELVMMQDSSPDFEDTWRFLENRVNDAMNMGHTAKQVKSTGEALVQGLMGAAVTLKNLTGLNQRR
Sequence of UniProt Q7KZN9 (Q7KZN9 whole entry, looked up): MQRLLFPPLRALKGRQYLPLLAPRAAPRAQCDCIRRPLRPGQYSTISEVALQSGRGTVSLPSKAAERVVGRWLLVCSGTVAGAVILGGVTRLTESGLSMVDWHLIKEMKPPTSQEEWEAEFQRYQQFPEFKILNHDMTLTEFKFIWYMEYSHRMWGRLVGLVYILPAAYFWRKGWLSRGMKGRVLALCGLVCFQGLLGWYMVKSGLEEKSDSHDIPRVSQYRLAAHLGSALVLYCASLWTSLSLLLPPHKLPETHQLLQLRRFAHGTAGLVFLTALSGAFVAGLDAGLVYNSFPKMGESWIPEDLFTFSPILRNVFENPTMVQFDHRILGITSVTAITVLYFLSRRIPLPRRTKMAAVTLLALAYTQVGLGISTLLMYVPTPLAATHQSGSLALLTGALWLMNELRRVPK
Sequence of UniProt O75122 (O75122 whole entry, looked up): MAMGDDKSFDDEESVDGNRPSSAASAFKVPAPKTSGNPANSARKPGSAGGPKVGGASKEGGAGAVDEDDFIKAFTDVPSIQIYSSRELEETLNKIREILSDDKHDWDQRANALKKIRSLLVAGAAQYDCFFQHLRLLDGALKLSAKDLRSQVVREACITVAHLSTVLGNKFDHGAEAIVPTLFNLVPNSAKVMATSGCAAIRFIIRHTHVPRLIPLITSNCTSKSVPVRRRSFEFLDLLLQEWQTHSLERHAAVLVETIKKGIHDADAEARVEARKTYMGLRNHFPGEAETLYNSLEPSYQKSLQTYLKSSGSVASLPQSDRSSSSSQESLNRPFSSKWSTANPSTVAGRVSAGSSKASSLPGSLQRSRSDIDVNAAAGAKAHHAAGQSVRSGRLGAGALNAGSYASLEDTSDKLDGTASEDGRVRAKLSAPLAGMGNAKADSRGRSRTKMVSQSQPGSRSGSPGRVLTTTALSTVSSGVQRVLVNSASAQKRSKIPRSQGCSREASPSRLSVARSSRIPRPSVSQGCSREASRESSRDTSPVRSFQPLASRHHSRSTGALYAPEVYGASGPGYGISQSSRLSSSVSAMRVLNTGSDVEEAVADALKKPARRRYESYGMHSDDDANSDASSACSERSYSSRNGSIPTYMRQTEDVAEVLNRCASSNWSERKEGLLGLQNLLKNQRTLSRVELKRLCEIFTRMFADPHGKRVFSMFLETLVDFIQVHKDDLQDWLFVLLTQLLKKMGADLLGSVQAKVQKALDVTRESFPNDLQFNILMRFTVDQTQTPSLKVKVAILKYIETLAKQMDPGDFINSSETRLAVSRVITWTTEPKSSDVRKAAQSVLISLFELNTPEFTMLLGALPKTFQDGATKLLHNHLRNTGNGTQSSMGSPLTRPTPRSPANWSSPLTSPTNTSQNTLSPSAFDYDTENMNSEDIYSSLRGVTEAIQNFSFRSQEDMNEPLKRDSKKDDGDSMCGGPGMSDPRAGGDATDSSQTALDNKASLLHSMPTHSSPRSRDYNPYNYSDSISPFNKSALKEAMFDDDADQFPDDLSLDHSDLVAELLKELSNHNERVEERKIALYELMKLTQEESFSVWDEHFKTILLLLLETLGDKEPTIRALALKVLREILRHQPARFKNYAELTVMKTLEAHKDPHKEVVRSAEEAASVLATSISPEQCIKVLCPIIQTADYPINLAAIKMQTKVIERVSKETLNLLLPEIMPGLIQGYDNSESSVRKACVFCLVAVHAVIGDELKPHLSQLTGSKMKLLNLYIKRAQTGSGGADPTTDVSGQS
Sequence of UniProt O15234 (O15234 whole entry, looked up): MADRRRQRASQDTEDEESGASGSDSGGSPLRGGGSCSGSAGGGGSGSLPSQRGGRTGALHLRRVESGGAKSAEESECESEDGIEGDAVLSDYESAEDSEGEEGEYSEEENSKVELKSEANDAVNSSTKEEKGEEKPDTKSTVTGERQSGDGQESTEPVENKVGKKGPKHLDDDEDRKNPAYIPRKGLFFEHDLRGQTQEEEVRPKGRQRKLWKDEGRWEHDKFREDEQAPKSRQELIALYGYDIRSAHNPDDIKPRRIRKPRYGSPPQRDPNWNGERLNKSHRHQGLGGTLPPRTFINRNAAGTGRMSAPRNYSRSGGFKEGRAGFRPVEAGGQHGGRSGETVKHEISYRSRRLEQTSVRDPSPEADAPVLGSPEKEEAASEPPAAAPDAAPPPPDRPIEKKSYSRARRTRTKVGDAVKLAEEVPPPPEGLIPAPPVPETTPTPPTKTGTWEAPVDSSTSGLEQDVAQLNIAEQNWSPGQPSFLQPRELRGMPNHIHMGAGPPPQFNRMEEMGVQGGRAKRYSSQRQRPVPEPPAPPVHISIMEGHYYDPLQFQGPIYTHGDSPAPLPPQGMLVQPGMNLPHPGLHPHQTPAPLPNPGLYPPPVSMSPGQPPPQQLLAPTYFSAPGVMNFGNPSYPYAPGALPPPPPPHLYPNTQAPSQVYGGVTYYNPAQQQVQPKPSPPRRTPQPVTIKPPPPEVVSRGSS
Sequence of UniProt P35520 (P35520 whole entry, looked up): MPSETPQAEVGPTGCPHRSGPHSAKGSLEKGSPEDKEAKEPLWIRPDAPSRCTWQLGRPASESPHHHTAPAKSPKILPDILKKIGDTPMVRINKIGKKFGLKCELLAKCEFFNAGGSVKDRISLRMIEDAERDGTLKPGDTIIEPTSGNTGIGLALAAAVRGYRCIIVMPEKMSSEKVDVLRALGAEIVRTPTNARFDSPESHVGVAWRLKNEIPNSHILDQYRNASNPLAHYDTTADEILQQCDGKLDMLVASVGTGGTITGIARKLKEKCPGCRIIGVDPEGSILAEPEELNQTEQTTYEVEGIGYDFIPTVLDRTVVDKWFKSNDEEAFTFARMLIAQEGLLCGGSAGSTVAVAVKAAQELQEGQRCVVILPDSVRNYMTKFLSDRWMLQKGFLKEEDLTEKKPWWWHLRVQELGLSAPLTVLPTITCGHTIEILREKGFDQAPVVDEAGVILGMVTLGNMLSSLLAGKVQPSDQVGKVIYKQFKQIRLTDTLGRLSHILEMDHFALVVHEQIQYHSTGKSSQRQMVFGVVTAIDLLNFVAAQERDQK
Sequence of UniProt P14854 (P14854 whole entry, looked up): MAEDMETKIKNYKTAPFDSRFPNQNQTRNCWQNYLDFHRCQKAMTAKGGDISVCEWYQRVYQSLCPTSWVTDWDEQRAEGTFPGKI

Row | Target | log2 fold change [1] | log2 fold change [2] | log2 fold change [3] | log2 fold change [4] | log2 fold change (Nexturastat A) | log2 fold change (vemurafenib) | log2 fold change [5] | log2 fold change [6] | log2 fold change (givinostat) | log2 fold change (barasertib) | log2 fold change [7] | log2 fold change (volasertib) | log2 fold change [8] | log2 fold change (epoxomicin) | log2 fold change [9] | log2 fold change [10] | log2 fold change [11] | log2 fold change (rosiglitazone) | log2 fold change [12] | log2 fold change [13]
1 | CPT1A (UniProt P50416) | 0.069 | -0.077 | -0.054 | -0.114 | 0.083 | 0.11 | 0.022 | 0.09 | 0.048 | 0.01 | -0.048 | -0.047 | 0.045 | -0.003 | -0.076 | -0.064 | 0.013 | 0.025 | -0.053 | 0.333 (active)
2 | CETN3 (UniProt O15182) | 0.001 | 0.012 | -0.099 | -0.102 | -0.01 | -0.056 | -0.164 | -0.116 | 0.008 | 0.043 | 0.037 | -0.028 | 0.006 | 0.042 | 0.032 | -0.014 | -0.043 | 0.032 | -0.013 | -0.287 (active)
3 | CDC37L1 (UniProt Q7L3B6) | 0.035 | 0.001 | -0.054 | -0.021 | -0.028 | -0.008 | 0.019 | 0.063 | 0.044 | 0.063 | -0.14 | -0.199 | 0.059 | 0.029 | 0.02 | 0.091 | -0.054 | 0.005 | 0.001 | -0.048
4 | CRLF3 (UniProt Q8IUI8) | 0.05 | -0.015 | 0.03 | -0.071 | 0.005 | 0.057 | 0.044 | 0.025 | 0.065 | 0.073 | -0.085 | -0.277 | 0.067 | 0 | -0.069 | -0.041 | 0.024 | 0.041 | 0.031 | -0.268 (active)
5 | CBX1 (UniProt P83916) | 0.049 | -0.005 | 0.04 | 0.318 (active) | -0.026 | 0.07 | 0.057 | -0.011 | -0.042 | -0.009 | 0.001 | -0.119 | 0.103 | -0.022 | -0.007 | -0.037 | -0.013 | 0.009 | 0.028 | -0.014
6 | CIZ1 (UniProt Q9ULV3) | -0.02 | -0.027 | -0.022 | 0.059 | 0.011 | -0.018 | -0.007 | -0.033 | 0.017 | 0.001 | 0.071 | -0.022 | 0.046 | 0.086 | -0.008 | 0.017 | -0.011 | -0.034 | 0.015 | -0.035
7 | CLASP2 isoform 3 (UniProt O75122) | -0.032 | -0.01 | 0.013 | 0.012 | -0.006 | 0.089 | 0.061 | 0.029 | 0.013 | 0.066 | -0.175 | -0.326 (active) | 0.054 | 0.034 | -0.087 | -0.024 | 0.051 | 0.038 | 0 | -0.227 (active)
8 | COX15 (UniProt Q7KZN9) | 0.05 | 0.024 | 0.001 | 0.003 | -0.113 | 0.005 | 0.015 | -0.077 | -0.008 | 0.009 | 0.057 | 0.023 | -0.037 | -0.018 | 0.05 | 0.021 | 0.006 | 0.085 | -0.044 | -0.015
9 | CASC3 (UniProt O15234) | 0.043 | -0.003 | 0.009 | -0.027 | -0.004 | -0.156 | -0.061 | -0.065 | -0.045 | 0.043 | 0.303 | 0.272 | -0.068 | -0.058 | 0.016 | 0.087 | -0.081 | 0.015 | 0.102 | 0.02
10 | CHD3 isoform 3 (UniProt Q12873) | 0.03 | -0.035 | 0.016 | -0.077 | 0.056 | 0.113 | 0.138 | 0.081 | 0.226 | 0.046 | -0.093 | -0.757 (active) | 0.149 | 0.017 | -0.042 | 0.067 | 0.126 | 0.048 | 0.099 | -0.144
11 | CSNK2A1 (UniProt P68400) | -0.047 | -0.004 | -0.044 | 0.025 | 0.034 | 0.006 | 0.008 | -0.018 | -0.003 | -0.024 | 0.007 | 0.04 | 0.002 | -0.012 | 0.003 | -0.117 | -0.007 | 0.024 | -0.04 | -0.233
12 | COX6B1 (UniProt P14854) | -0.006 | -0.144 | 0.136 | 0.016 | -0.001 | 0.015 | -0.005 | -0.069 | -0.025 | 0.085 | 0.036 | 0.023 | -0.013 | 0.333 | 0.046 | -0.014 | -0.081 | 0.013 | -0.054 | 0.038
13 | CBS (UniProt P35520) | 0.031 | -0.001 | 0.004 | 0.019 | -0.08 | -0.021 | -0.004 | -0.016 | -0.135 | 0.02 | 0.007 | 0.036 | -0.049 | 0.035 | -0.019 | 0.02 | -0.012 | 0.012 | -0.073 | -0.03
14 | COQ9 (UniProt O75208) | 0.016 | 0.045 | 0.054 | 0.064 | -0.266 (active) | 0.041 | -0.004 | -0.006 | -0.006 | 0.046 | -0.04 | -0.05 | 0.001 | -0.041 | -0.022 | 0.002 | 0.018 | 0.025 | -0.057 | -0.135
15 | CPSF3 (UniProt Q9UKF6) | -0.014 | 0.005 | -0.006 | -0.012 | -0.085 | 0.017 | 0.063 | -0.001 | -0.03 | 0.022 | -0.105 | -0.252 (active) | 0.043 | -0.013 | -0.032 | -0.008 | 0.033 | 0.014 | -0.032 | 0.003
16 | CLPP (UniProt Q16740) | -0.002 | -0.004 | -0.003 | 0.007 | 0.041 | 0.015 | 0.008 | 0.023 | 0.003 | 0.001 | -0.03 | 0.035 | -0.045 | -0.056 | -0.023 | -0.015 | 0.017 | -0.035 | 0 | 0.081
